Experimental data from PubChem BioAssay (Tox21).
Inconclusive results are not listed. Active and inactive are the calls of the source. Unless noted, calls follow the shape of the dose curve; as a rule, active = well fitted curve in the direction sought with a large enough effect in the repeat runs; inconclusive = weak or mixed curves; inactive = no such curve, though single readings can be large; an effect the other way counts as inactive or inconclusive.

Tests used:
[1] = qHTS assay to identify small molecule agonists of the sonic hedgehog signaling (Shh) pathway - cell viability counter screen (AID 1259366); also: nearly all actives have a fitted effect of over 50% in size
In short: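 NIH/3T3-derived 3T3 Gli1-Luc cells (stable Gli1-responsive firefly luciferase reporter) were seeded, rested 4 hr at 37 C/5% CO2, then exposed to compounds in DMSO for 24 hr; viability was read by CellTiter-Fluor fluorescence in the same wells.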

[2] = qHTS assay to identify small molecule antagonists of the sonic hedgehog signaling (Shh) pathway - cell viability counter screen (AID 1259367); also: nearly all actives have a fitted effect of over 55% in size
In short: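 CellTiter-Fluor signal in conditioned medium-stimulated 3T3 Gli1-Luc cells, 23 hr compound exposure, 37C.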

[3] = qHTS assay to identify small molecule agonists of the sonic hedgehog signaling (Shh) pathway (AID 1259368; calls by dose curve; also: series mostly up to about 92 µM; nearly all actives have a fitted effect of over 15% in size)
In short: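 Hedgehog pathway agonism scored by increased firefly luciferase luminescence in 3T3Gli1-Luc cells treated 24 hr at 37 C; detection used a 30 min room-temperature reagent incubation.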

[4] = qHTS assay to identify small molecule antagonists of the sonic hedgehog signaling (Shh) pathway (AID 1259369; calls by dose curve; also: nearly all actives have a fitted effect of over 45% in size)
In short: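 NIH/3T3 stable Gli1-Luc clone, 2,000 cells/well, 4hr settle; cpd + conditioned medium 24hr; Luc reagent 30min RT; luminescence.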

[5] = biological target: Estrogen receptor beta (Homo sapiens) (UniProt Q92731); test: qHTS assay to identify small molecule agonists of the estrogen receptor beta (ER-beta) signaling pathway (AID 1259377; active = well fitted activation curve with a large enough effect in the signal ratio in the repeat runs, not every such curve was filed as active; the % refers to the signal ratio)
In short: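 ER-beta-UAS-bla HEK293T (GripTite) cells carrying a UAS-driven beta-lactamase reporter, in medium with 2% charcoal-stripped FBS, were exposed to compounds for 16 hr at 37C; LiveBLAzer B/G FRET substrate was then added and fluorescence read after 2 hours at room temperature.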

[6] = biological target: Estrogen receptor beta (Homo sapiens) (UniProt Q92731); test: qHTS assay to identify small molecule antagonists of the estrogen receptor beta (ER-beta) signaling pathway (AID 1259378; active = well fitted inhibition curve with a large enough effect in the signal ratio in the repeat runs, not every such curve was filed as active; the % refers to the signal ratio)
In short: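 Antagonist mode: compounds added to beta-lactamase reporter HEK293T ER-beta-UAS cells stimulated with E2 (1nM final), 16 hr at 37C. LiveBLAzer B/G FRET substrate, 2 hours room temperature, fluorescence read-out.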

[7] = qHTS assay to identify small molecule agonists of the androgen receptor (AR) signaling pathway in the presence of an antagonist - cell viability counter screen (AID 1259379);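 also: MDA-kb2 human breast cancer cells carrying an MMTV luciferase reporter; series mostly up to about 92 µM; nearly all actives have a fitted effect of over 25% in size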
In short: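 MDA-kb2 viability measured by CellTiter-Fluor fluorescence in the same wells as the luciferase signal; nilutamide 3.0uM final; 15-point compound titration; 16 hr at 37C.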

[8] = qHTS assay to identify small molecule agonists of the estrogen receptor beta (ER-beta) signaling pathway - cell viability counter screen (AID 1259380); also: nearly all actives have a fitted effect of over 30% in size
In short: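 Measured: luminescence from CellTiter-Glo after 30 min at room temperature, added to wells already read for the LiveBLAzer FRET reporter (2 hr substrate); ER-beta-UAS-bla HEK293T cells had 16 hr compound treatment at 37C, 5% CO2.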

[9] = qHTS assay to identify small molecule antagonists of the estrogen receptor beta (ER-beta) signaling pathway - cell viability counter screen (AID 1259382); also: series mostly up to about 92 µM; nearly all actives have a fitted effect of over 55% in size
In short: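 Readout: luminescence, CellTiter-Glo, same wells as bla assay. System: ER-beta-UAS-bla GripTite HEK293T, 2% charcoal-stripped FBS. Exposure: compounds plus 1nM 17-beta-estradiol, 16 hr, 37C.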

[10] = biological target: Androgen receptor (Homo sapiens) (UniProt P10275); test: qHTS assay to identify small molecule agonists of the androgen receptor (AR) signaling pathway in the presence of an antagonist (AID 1259381; calls by dose curve; also: nearly all actives have a fitted effect of over 15% in size)
In short: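 Luminescent ONE-Glo read, 30min at room temperature, follows 16hr compound exposure (15 concentrations) of MDA-kb2 cells at 37C, 0% CO2, with nilutamide added at 3.0uM final.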
% is scaled to controls: 0 for no effect and ±100 for the full control effect.

Sequence of Estrogen receptor beta (Homo sapiens) (Q92731 whole entry, looked up): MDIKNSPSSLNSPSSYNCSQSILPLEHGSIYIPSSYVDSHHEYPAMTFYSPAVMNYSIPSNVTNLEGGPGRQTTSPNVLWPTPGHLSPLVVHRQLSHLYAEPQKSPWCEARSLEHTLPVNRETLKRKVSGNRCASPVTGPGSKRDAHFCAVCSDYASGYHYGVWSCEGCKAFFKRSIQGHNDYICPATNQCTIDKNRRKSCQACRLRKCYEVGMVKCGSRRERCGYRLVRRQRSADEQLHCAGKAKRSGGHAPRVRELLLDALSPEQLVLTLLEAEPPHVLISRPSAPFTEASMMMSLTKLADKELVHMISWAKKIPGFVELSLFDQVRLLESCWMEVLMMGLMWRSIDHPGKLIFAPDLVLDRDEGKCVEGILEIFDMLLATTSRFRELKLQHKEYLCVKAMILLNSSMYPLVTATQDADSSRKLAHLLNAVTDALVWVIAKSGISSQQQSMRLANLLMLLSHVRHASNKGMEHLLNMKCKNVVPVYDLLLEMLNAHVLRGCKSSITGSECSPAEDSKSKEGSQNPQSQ
Sequence of Androgen receptor (Homo sapiens) (P10275 whole entry, looked up): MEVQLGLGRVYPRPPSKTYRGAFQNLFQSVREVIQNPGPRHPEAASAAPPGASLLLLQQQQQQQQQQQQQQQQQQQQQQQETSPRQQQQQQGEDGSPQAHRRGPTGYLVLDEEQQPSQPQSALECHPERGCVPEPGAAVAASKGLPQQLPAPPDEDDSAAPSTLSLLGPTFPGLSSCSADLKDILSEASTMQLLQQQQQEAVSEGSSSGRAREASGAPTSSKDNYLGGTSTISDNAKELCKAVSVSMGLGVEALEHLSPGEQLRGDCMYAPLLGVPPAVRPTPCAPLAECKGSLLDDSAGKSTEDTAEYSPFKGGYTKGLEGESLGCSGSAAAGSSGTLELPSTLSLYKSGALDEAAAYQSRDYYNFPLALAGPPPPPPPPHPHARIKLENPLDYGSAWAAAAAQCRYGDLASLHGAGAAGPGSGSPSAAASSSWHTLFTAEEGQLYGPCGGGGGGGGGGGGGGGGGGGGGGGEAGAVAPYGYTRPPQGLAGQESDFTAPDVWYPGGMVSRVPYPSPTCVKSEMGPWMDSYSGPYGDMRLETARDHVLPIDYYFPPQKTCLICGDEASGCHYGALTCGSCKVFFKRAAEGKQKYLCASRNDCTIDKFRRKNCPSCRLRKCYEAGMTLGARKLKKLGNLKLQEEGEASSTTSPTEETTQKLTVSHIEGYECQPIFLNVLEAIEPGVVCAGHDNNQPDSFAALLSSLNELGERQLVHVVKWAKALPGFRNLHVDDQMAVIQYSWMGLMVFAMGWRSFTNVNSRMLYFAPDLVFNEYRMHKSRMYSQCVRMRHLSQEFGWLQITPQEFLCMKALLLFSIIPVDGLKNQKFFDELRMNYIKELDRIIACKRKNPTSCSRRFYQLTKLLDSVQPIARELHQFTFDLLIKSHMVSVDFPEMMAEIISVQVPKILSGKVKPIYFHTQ

CN(C)CCc1c[nH]c2ccc(C[C@H]3COC(=O)N3)cc12
inactive: outcome [1] | outcome [2] | outcome [3] | Potency [4] | Potency [5] | outcome [6] | outcome [7] | Potency [8] | outcome [9]

Cc1ccc2ccccc2n1
inactive: outcome [1] | outcome [2] | outcome [3] | Potency [4] | Potency [5] | outcome [6] | outcome [7] | outcome [9]

CN(C)c1ccncc1
inactive: outcome [1] | outcome [2] | outcome [3] | Potency [4] | Potency [5] | outcome [6] | outcome [7] | Potency [8] | outcome [9]

COCc1nnc(-c2ccc[n+]([O-])c2)n1-c1c(Cl)c(Cl)cc2[nH]c(=O)c(=O)[nH]c12
inactive: outcome [1] | outcome [2] | outcome [3] | Potency [4] | outcome [6] | outcome [7] | Potency [8] | outcome [10] | outcome [9]

O=c1[nH]c(=O)c2cn[nH]c2[nH]1
inactive: outcome [1] | outcome [2] | outcome [3] | Potency [4] | Potency [5] | outcome [6] | outcome [7] | Potency [8] | outcome [9]

COC(C)(C)CC(C)=O
inactive: outcome [1] | outcome [2] | outcome [3] | Potency [4] | Potency [5] | outcome [7] | Potency [8] | outcome [10] | outcome [9]

Nc1ccc(C(=O)NCC(=O)O)cc1
inactive: outcome [1] | outcome [2] | outcome [3] | Potency [4] | Potency [5] | outcome [7] | Potency [8] | outcome [9]

C=C(C)C(=O)OCCOC1CC2CC1C1C=CCC21 (centres undefined)
inactive: outcome [1] | outcome [2] | outcome [3] | Potency [4] | Potency [5] | outcome [6] | outcome [7] | outcome [9]

CCOC(=O)CC
inactive: outcome [1] | outcome [2] | outcome [3] | Potency [4] | Potency [5] | outcome [7] | outcome [9]

CC(C)(C)c1ccc(C(=O)CCCCl)cc1
inactive: outcome [1] | outcome [2] | outcome [3] | Potency [4] | Potency [5] | outcome [6] | outcome [7] | Potency [8] | outcome [9]

CCCCC(CC)COC(=O)CC#N (centres undefined)
inactive: outcome [1] | outcome [2] | outcome [3] | Potency [4] | Potency [5] | outcome [6] | outcome [7] | outcome [9]

CNC(=O)c1c(I)c(NC(C)=O)c(I)c(C(=O)O)c1I
inactive: outcome [1] | outcome [2] | outcome [3] | Potency [4] | Potency [5] | outcome [6] | outcome [7] | Potency [8] | outcome [9]

CC(C)(C)C(=O)CC(=O)C(C)(C)C
inactive: outcome [1] | outcome [2] | outcome [3] | Potency [4] | outcome [6] | outcome [7] | outcome [9]

CCO/C=C1\N=C(c2ccccc2)OC1=O
inactive: outcome [1] | outcome [2] | outcome [3] | Potency [4] | outcome [6] | outcome [7] | Potency [8] | outcome [9]

C[C@H]1COc2c(C3(N)CC3)c(F)cc3c(=O)c(C(=O)O)cn1c23
inactive: outcome [1] | outcome [2] | outcome [3] | Potency [4] | outcome [6] | outcome [7] | outcome [9]

CCCCCCC(=O)c1ccccc1
inactive: outcome [1] | outcome [2] | outcome [3] | Potency [4] | outcome [6] | outcome [7] | Potency [8] | outcome [9]

CCCCC(CC)CCC(CC(C)C)OS(=O)(=O)O (centres undefined)
inactive: outcome [1] | outcome [2] | outcome [3] | Potency [4] | outcome [6] | outcome [7] | Potency [8] | outcome [9]

c1cc2ccc3ccc4ccc5cccc6c(c1)c2c3c4c56
inactive: viability change, negative = cytotoxic [1] 2.39% [at 3.27 µM] | viability change, negative = cytotoxic [2] -2.17% [at 3.27 µM] | activity change [3] 0.83% [at 3.27 µM] | activity change, negative = inhibition [4] 17.2% [at 3.27 µM] | activity, negative = inhibition [6] 4.07% [at 3.27 µM] | activity change, negative = cytotoxicity [7] 2.9% [at 3.27 µM] | activity change, negative = cytotoxicity [8] 0.89% [at 3.32 µM] | activity change, negative = cytotoxicity [9] -0.247% [at 3.27 µM]

COc1cc(S(N)(=O)=O)cc(C(=O)O)c1OC
inactive: outcome [1] | outcome [2] | outcome [3] | Potency [4] | outcome [6] | outcome [7] | Potency [8] | outcome [9]

CNC(C)=O
inactive: outcome [1] | outcome [2] | outcome [3] | Potency [4] | outcome [6] | outcome [7] | outcome [9]

CCN(CC)CC(=O)Oc1ccc(NC(C)=O)cc1
inactive: outcome [1] | outcome [2] | outcome [3] | Potency [4] | outcome [6] | outcome [7] | Potency [8] | outcome [10] | outcome [9]

CC(=O)SCC(CC(=O)c1ccc(C)cc1)C(=O)O (centres undefined)
inactive: outcome [1] | outcome [2] | outcome [3] | Potency [4] | outcome [6] | outcome [7] | outcome [9]

Cc1cc2c(cc1CC(=O)c1sccc1S(=O)(=O)Nc1onc(C)c1Cl)OCO2
inactive: outcome [1] | outcome [2] | outcome [3] | Potency [4] | outcome [6] | outcome [7] | outcome [9]

CC(CC(=O)Cl)CC(C)(C)C (centres undefined)
inactive: outcome [1] | outcome [2] | outcome [3] | Potency [4] | outcome [6] | outcome [7] | Potency [8] | outcome [9]

Cc1ccccc1OCC(=O)O
inactive: outcome [1] | outcome [2] | outcome [3] | Potency [4] | outcome [6] | outcome [7] | outcome [9]

CC(C)C(C)C
inactive: outcome [1] | outcome [2] | outcome [3] | Potency [4] | outcome [6] | outcome [7] | Potency [8] | outcome [9]

Cc1ccc(O)c([N+](=O)[O-])c1
inactive: outcome [1] | outcome [2] | outcome [3] | Potency [4] | outcome [7]

CCCCc1ccc(Cl)cc1
inactive: outcome [1] | outcome [2] | outcome [3] | Potency [4] | outcome [6] | outcome [7] | outcome [9]

c1coc(Cn2cccc2)c1
inactive: outcome [1] | outcome [2] | outcome [3] | Potency [4] | outcome [6] | outcome [7] | Potency [8] | outcome [9]
